From PubChem BioAssay AID1159580 (chemical genetic matrix, 2015)
Among all 5,500 compounds or so, about 2,000 (36%) were called active. Not shown: some 18% with an inconclusive outcome. No stated cut-off is given here; in the data, active means normalized growth mostly below about 0.91 (no sharp cut-off); inconclusive means no clear call, values can overlap the other calls; inactive means mostly above about 0.92. Some of the results follow.

Assay: chemical genetic growth profiling, strain panel (AID 1159580);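 further: tested at 20 µM; growth read once vehicle control cultures reached saturation at 30 °C; 1 = growth at the plate median or of vehicle wells; lower values mean less growth of the strain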
Settings: S. cerevisiae deletion strains, growth OD

Measured: normalized growth

COc1ccc2c(=O)ccoc2c1
inactive: locus YAL013W, strain DEP1, active compounds read low 1.02 | locus YAL021C, strain ccr4, active compounds read low 1.02 | locus YAL026C, strain drs2, active compounds read low 1.02 | locus YAL030W, strain snc1, active compounds read low 1.01 | locus YBL061C, strain skt5, active compounds read low 1.01 | locus YBR009C, strain hhf1, active compounds read low 1.02 | locus YBR021W, strain FUR4, active compounds read low 0.979 | locus YBR023C, strain chs3, active compounds read low 1.02 | locus YBR171W, strain sec66, active compounds read low 1.04 | locus YBR229C, strain ROT2, active compounds read low 1.01 | locus YBR231C, strain swc5, active compounds read low 1.01 | locus YBR279W, strain paf1, active compounds read low 1.02 | locus YCL011C, strain gbp2, active compounds read low 1.02 | locus YCL016C, strain dcc1, active compounds read low 1.02 | locus YCL029C, strain bik1, active compounds read low 1.01 | locus YCL061C, strain MRC1, active compounds read low 1.02 | locus YCL069W, strain vba3, active compounds read low 1.02 | locus YCR088W, strain abp1, active compounds read low 1.03 | locus YDL005C, strain med2, active compounds read low 1.02 | locus YDL035C, strain GPR1, active compounds read low 1 | locus YDL040C, strain nat1, active compounds read low 1.02 | locus YDL074C, strain BRE1, active compounds read low 1.02 | locus YDL101C, strain DUN1, active compounds read low 1.02 | locus YDL134C, strain PPH21, active compounds read low 1.02 | locus YDL185W, strain tfp1, active compounds read low 1.01 | locus YDL192W, strain arf1, active compounds read low 1.01 | locus YDR001C, strain nth1, active compounds read low 1.02 | locus YDR069C, strain doa4, active compounds read low 1.02 | locus YDR101C, strain arx1, active compounds read low 0.995 | locus YDR137W, strain rgp1, active compounds read low 1.03 | locus YDR150W, strain NUM1, active compounds read low 1.03 | locus YDR159W, strain sac3, active compounds read low 1.04 | locus YDR162C, strain NBP2, active compounds read low 1.02 | locus YDR195W, strain ref2 1.08 | locus YDR297W, strain sur2, active compounds read low 1.02 | locus YDR318W, strain mcm21, active compounds read low 0.992 | locus YDR334W, strain swr1, active compounds read low 1.02 | locus YDR335W, strain msn5, active compounds read low 1.02 | locus YDR388W, active compounds read low 1.01 | locus YDR392W, strain spt3, active compounds read low 1.04 | locus YDR502C, strain sam2, active compounds read low 1.01 | locus YEL003W, strain gim4, active compounds read low 1.02 | locus YEL037C, strain rad23, active compounds read low 1.02 | locus YEL061C, strain CIN8 (second series), active compounds read low 1.02 | locus YEL061C, strain CIN8, active compounds read low 1.01 | locus YER015W, strain faa2, active compounds read low 1.03 | locus YER016W, strain bim1, active compounds read low 1.02 | locus YER110C, active compounds read low 1.01 | locus YER111C, strain swi4, active compounds read low 1.01 | locus YER155C, strain BEM2 (second series), active compounds read low 1 | locus YER155C, strain BEM2, active compounds read low 1.02 | locus YER167W, strain BCK2, active compounds read low 1.04 | locus YFR010W, strain ubp6, active compounds read low 1.03 | locus YGL078C, strain dbp3, active compounds read low 1.02 | locus YGL086W, strain mad1, active compounds read low 1.01 | locus YGL167C, strain pmr1, active compounds read low 1.03 | locus YGL173C, strain kem1, active compounds read low 1.02 | locus YGL227W, strain vid30, active compounds read low 1.03 | locus YGL240W, strain doc1, active compounds read low 1.02 | locus YGL248W, strain PDE1, active compounds read low 1.02 | locus YGL253W, strain hxk2, active compounds read low 1.02 | locus YGR078C, strain PAC10, active compounds read low 0.997 | locus YGR135W, strain pre9, active compounds read low 0.978 | locus YGR229C, strain SMI1, active compounds read low 1.04 | locus YGR252W, strain gcn5, active compounds read low 0.825 | locus YHR013C, strain ard1, active compounds read low 1.08 | locus YHR027C, strain rpn1, active compounds read low 1.03 | locus YHR030C, strain SLT2, active compounds read low 1.02 | locus YHR079C, strain IRE1 (second series), active compounds read low 0.998 | locus YHR094C, strain hxt1, active compounds read low 1.01 | locus YHR129C, strain ARP1, active compounds read low 1.01 | locus YHR142W, strain chs7, active compounds read low 1.03 | locus YHR200W, strain rpn10, active compounds read low 0.997 | locus YIL066C, strain RNR3, active compounds read low 1.01 | locus YIL073C, strain SPO22, active compounds read low 1.04 | locus YIL125W, strain kgd1, active compounds read low 1.02 | locus YIR030C, strain dcg1, active compounds read low 1.01 | locus YJL092W, strain hpr5, active compounds read low 1.02 | locus YJL095W, strain BCK1 (second series), active compounds read low 1.02 | locus YJL095W, strain BCK1, active compounds read low 0.991 | locus YJL115W, strain asf1, active compounds read low 1.01 | locus YJL129C, strain trk1, active compounds read low 1.06 | locus YJL134W, strain LCB3, active compounds read low 1.02 | locus YJL154C, strain vps35, active compounds read low 1.03 | locus YJL164C, strain tpk1, active compounds read low 1.03 | locus YJL166W, strain qcr8, active compounds read low 1.02 | locus YJL168C, strain set2, active compounds read low 1.01 | locus YJL187C, strain SWE1 (second series), active compounds read low 1.01 | locus YJL187C, strain SWE1, active compounds read low 1.02
